Measurements reported in PubChem BioAssay (NCI).
The panel holds about 79,000 compounds, 15% with a hit somewhere; the sample as a whole holds those more often. Unmarked numbers belong to inactive results. Active and inactive are the calls of the source. No stated cut-off is given here; in the data, active means growth inhibition above about 70%; inactive means the rest.

Columns and labels:
[1] = NCI Yeast Anticancer Drug Screen. Data for the rad50 strain (AID 155);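 further: 0% = growth of vehicle-only cultures of the same strain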; details: S. cerevisiae rad50 strain growth inhibition, stronger effect = higher value
Procedure, shortened: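 Readout: growth inhibition relative to vehicle-treated cultures. Compound exposure was carried out in a genetically defined yeast strain deficient in DNA damage repair.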

[2] = NCI Yeast Anticancer Drug Screen. Data for the mec2-1 strain (AID 157); details: S. cerevisiae mec2-1 strain, stronger effect = higher value
Procedure, shortened: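 Mutant yeast (mec2-1) grown with compound; growth inhibition relative to vehicle control reported.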

[3] = NCI Yeast Anticancer Drug Screen. Data for the sgs1 mgt1 strain (AID 161);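 further: 0% = growth of cultures given vehicle only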; details: S. cerevisiae sgs1 mgt1 strain, stronger effect = higher value
Procedure, shortened: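 Compounds are added to genetically altered yeast, and growth is compared with cultures given vehicle alone to give percent inhibition.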

[4] = NCI Yeast Anticancer Drug Screen. Data for the cln2 rad14 strain (AID 165);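 further: 0% = growth equal to vehicle treated cultures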; details: S. cerevisiae cln2 rad14 strain, stronger effect = higher value
Procedure, shortened: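 Readout is yeast growth inhibition versus vehicle-treated controls, using a strain with cln2 and rad14 alterations exposed to compound.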

[5] = NCI Yeast Anticancer Drug Screen. Data for the bub3 strain (AID 167); details: S. cerevisiae bub3 mutant strain, stronger effect = higher value
Procedure, shortened: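 Readout: yeast growth inhibition, expressed relative to vehicle-only wells. The test organism is a mutant strain from a panel with lesions in DNA repair or checkpoint genes.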

[6] = NCI Yeast Anticancer Drug Screen. Data for the mlh1 rad18 strain (AID 175); details: S. cerevisiae mlh1 rad18 strain growth inhibition, stronger effect = higher value
Procedure, shortened: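 Genetically defined yeast (DNA repair-deficient) exposed to compounds; growth inhibition determined relative to vehicle.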

[7] = at 5.0 µM (retest, dose inferred, filed as 0.5)
[8] = at 50.0 µM (retest, dose inferred, filed as 5.0)

Structure (SMILES) | growth inhibition [1, 7] | growth inhibition [1, 8] | growth inhibition ([1]; at 50.0 µM) | growth inhibition [2, 7] | growth inhibition [2, 8] | growth inhibition ([2]; at 50.0 µM) | growth inhibition [3, 7] [%] | growth inhibition [3, 8] | growth inhibition ([3]; at 50.0 µM) | growth inhibition [4, 7] [%] | growth inhibition [4, 8] | growth inhibition ([4]; at 50.0 µM) | growth inhibition [5, 7] | growth inhibition [5, 8] | growth inhibition ([5]; at 50.0 µM) | growth inhibition [6, 7] | growth inhibition [6, 8] | growth inhibition ([6]; at 50.0 µM)
CCOC(=O)C1CCN(Cc2ccccc2)CC1=O (stereo not given) | 61% | 89% (active) | 90% (active) | 61% | 92% (active) | 91.3% (active) | 68 | 99% (active) | 92.4% (active) | 49 | 100% (active) | 90.2% (active) | 81% (active) | 98% (active) | 90.7% (active) | 49% | 87% (active) | 90.8% (active)
N[C@@H]1CCCC[C@@H]1N.O=C([O-])CN(CP(=O)([O-])[O-])CP(=O)([O-])[O-].[Pt+2] | -1% | 89% (active) | 99.5% (active) | 6% | 75% (active) | 99.7% (active) | 8 | 88% (active) | 99.5% (active) | 3 | 67% | 98.3% (active) | 5% | 89% (active) | 99.3% (active) | -1% | 77% (active) | 99.5% (active)
CCCC(C(=O)OCCN1CCCC1(C)C)C1CCCC1 (stereo not given) | 17% | 38% | 41% | 10% | 46% | 39% | 24 | 58% | 48% | 29 | 58% | 70.7% (active) | 45% | 62% | 36.5% | 36% | 68% | 40%
CCOc1ccccc1C(=O)OCc1ccccc1 | -7% | 8% | 10.1% | -9% | 4% | 0.65% | -1 | 19% | 18.9% | 23 | -22% | 15.2% | 4% | -20% | 6.2% | -19% | 21% | 1.55%
CC(=O)c1cc(I)c(O)c2ncccc12 | 96% (active) | 99% (active) | 90.3% (active) | 93% (active) | 99% (active) | 92.5% (active) | 29 | 98% (active) | 93% (active) | 69 | 96% (active) | 88.8% (active) | 28% | 95% (active) | 89.5% (active) | 100% (active) | 100% (active) | 87.9% (active)
CC(C)OC(=S)SSSC(=S)OC(C)C | 6% | 99% (active) | 99.5% (active) | 13% | 99% (active) | 99.5% (active) | 9 | 98% (active) | 99.7% (active) | 0 | 97% (active) | 68.2% | 6% | 99% (active) | 99.7% (active) | 9% | 98% (active) | 95.5% (active)
Cc1ccc([S@](=O)c2occc2C=O)cc1 | 37% | 88% (active) | 74.5% (active) | 29% | 98% (active) | 88.5% (active) | 38 | 98% (active) | 84.5% (active) | 23 | 43% | 13.4% | 43% | 98% (active) | 62.6% | 41% | 96% (active) | 88.2% (active)
C/C(O)=C(/C=N/C(=S)Nc1ccc(S(N)(=O)=O)cc1)C(=O)Nc1ccccc1C | 0% | 18% | 79.7% (active) | -10% | -4% | 81.7% (active) | -5 | -2% | 68.8% | -14 | 6% | 81.3% (active) | -13% | -6% | 67.5% | 3% | -15% | 89.4% (active)
C1=C(c2ccccc2)SC=C(c2ccccc2)S1 | -5% | -26% | -15.7% | -14% | -16% | 8.75% | -2 | 40% | -0.9% | -9 | -9% | -3.15% | 23% | 47% | 83% (active) | -6% | -8% | -5.45%
COc1cccc2c1C(=O)c1c(O)c(CCl)cc(O)c1C2=O | 44% | 97% (active) | 94% (active) | 23% | 91% (active) | 76.5% (active) | 47 | 96% (active) | 95.2% (active) | 17 | 96% (active) | 91.5% (active) | 3% | 49% | 21.8% | 35% | 97% (active) | 94.6% (active)
